Shown are actives, neighbours in structure and some others; about 1.3% of the full set was active somewhere.
NR5A2 inv ag: suppresses constitutive activity of human LRH-1; HEK293T StAR-luciferase reporter, LRH-1 transfected, 24 h; hit rate 0.13% among 360,000; inhibition, % at 3.6 µM; O00482; AID 602396;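 active = inhibition above the mean inhibition of all tested compounds plus 3 SD, cut at about 73% in these data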
Gli-Sufu block: Gli-Sufu pathway antagonism. inhibition, % at 5 µM. AID 588413. Sufu-KO-LIGHT fibroblasts, Gli luciferase reporter luminescence. hit rate 0.74% among 340,000;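 active = inhibition above about 55%, limit read from the data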
NR2F2 inh: inhibitors of human COUP-TFII (NR2F2) | P24468 | HEK293T NGFI-A luciferase reporter, luminescence | inhibition, % at 8.6 µM | hit rate 0.7% among 370,000 | AID 686940;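 active = inhibition above a per-plate cutoff, mean inhibition of test wells between control levels plus 3 SD, cut at about 38% in these data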;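 note: cells cotransfected with COUP-TFII expression vector driving the NGFI-A reporter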
SRC3 inh: inhibits human SRC3 coactivator. hit rate 0.17% among 360,000. Q9Y6Q9. HEK293 GAL4-SRC3 luciferase reporter, luminescence. inhibition, % at 3.6 µM. AID 588352;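 active = inhibition above a per-campaign cutoff, the mean of all compounds plus 3 SD, cut at about 60% in these data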;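 note: higher means less SRC3-driven luciferase light from the GAL4 reporter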
Target sequence (Q9Y6Q9 whole entry, looked up, the tested form may be a part): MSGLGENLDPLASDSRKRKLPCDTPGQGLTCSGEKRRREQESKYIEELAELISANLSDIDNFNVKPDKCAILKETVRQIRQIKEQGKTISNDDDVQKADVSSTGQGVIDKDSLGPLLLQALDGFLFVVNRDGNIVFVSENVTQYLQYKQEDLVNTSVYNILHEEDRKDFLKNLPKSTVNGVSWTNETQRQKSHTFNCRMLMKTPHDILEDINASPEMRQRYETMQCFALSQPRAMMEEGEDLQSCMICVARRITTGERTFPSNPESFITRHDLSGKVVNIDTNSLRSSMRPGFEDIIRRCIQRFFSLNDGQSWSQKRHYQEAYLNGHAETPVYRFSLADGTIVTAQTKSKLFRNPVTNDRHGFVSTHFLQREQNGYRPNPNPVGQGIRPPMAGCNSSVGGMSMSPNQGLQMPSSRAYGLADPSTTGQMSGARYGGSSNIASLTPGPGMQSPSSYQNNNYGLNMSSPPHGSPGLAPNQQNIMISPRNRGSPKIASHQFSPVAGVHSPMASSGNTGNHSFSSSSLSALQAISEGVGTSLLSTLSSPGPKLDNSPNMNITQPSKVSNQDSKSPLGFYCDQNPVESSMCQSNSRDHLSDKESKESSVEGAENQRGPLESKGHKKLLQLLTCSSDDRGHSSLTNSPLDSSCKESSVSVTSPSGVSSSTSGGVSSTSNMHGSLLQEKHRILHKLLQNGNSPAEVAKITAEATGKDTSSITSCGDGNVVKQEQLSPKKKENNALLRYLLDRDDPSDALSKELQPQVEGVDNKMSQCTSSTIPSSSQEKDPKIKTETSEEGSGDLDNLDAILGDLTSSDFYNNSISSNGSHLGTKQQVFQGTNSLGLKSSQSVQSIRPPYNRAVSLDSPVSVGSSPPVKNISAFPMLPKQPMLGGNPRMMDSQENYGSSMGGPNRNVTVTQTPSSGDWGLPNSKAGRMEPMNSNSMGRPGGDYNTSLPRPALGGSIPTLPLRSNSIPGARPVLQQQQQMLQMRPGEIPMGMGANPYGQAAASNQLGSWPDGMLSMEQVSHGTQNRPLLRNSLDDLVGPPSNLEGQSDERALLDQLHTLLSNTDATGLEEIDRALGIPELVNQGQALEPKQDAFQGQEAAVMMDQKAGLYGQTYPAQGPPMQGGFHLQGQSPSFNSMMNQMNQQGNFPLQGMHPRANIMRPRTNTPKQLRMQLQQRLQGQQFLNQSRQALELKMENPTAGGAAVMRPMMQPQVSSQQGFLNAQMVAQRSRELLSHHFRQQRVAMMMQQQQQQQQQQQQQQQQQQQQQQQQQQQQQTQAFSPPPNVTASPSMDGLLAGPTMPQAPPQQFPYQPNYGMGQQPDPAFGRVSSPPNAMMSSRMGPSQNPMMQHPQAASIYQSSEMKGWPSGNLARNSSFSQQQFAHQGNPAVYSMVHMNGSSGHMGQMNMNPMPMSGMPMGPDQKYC
NCOA2 inhibitor: human SRC2 (NCOA2) inhibition | Q15596 | HEK293 GAL4-SRC2 luciferase reporter, luminescence | inhibition, % at 9 µM | hit rate 0.17% among 370,000;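 active = inhibition above the mean inhibition of all tested compounds plus 3 SD, set per campaign, cut at about 52% in these data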
SRC1 inh: inhibitors of human steroid receptor coactivator 1 (SRC1). hit rate 0.12% among 360,000. Q15788. AID 588354. HEK293 GAL4-SRC1 luciferase reporter, luminescence. inhibition, % at 3.6 µM;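 active = inhibition above the campaign mean plus 3 SD, with each screening campaign given its own cutoff, cut at about 60% in these data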
Gli-Sufu confirm: Gli-SUFU antagonism confirmation, single concentration; shares compounds with Gli-Sufu block; Sufu-KO-LIGHT cells, Gli luciferase reporter, luminescence; inhibition, % at 5 µM; hit rate 40% among 2,500; AID 602428;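 active = mean inhibition at 5 µM reaching about 45%, limit read from the data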
Gli cytotox: counter-screen for Gli-SUFU antagonists: cytotoxicity | shares compounds with Gli-Sufu block | Sufu-KO-LIGHT cells cytotoxicity, ATP luminescence | cytotoxicity, % at 5 µM | hit rate 32% among 2,500;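 active = mean cytotoxicity at 5 µM above about 25%, limit read from the data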;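 note: cells exposed to compound overnight for roughly 16 to 18 hours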
Wnt3a counter: counter-screen for Gli-SUFU antagonists: Wnt3a reporter inhibition. shares compounds with Gli-Sufu block. Wnt-LIGHT cells, Wnt3a-driven luciferase reporter, luminescence. inhibition, % at 6.25 µM. hit rate 20% among 2,500;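 active = mean inhibition above about 25%, limit read from the data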
Numbers stand for hits; i = inactive; nt = not tested or not shown.

SMILES	NR5A2 inv ag	Gli-Sufu block	NR2F2 inh	SRC3 inh	NCOA2 inhibitor	SRC1 inh	Gli-Sufu confirm	Gli cytotox	Wnt3a counter
O=C1C=C(c2ccc3cc[nH]c3c2)C[C@@H](c2ccc3c(c2)OCO3)C1	i	59.2	nt	i	nt	i	i	i	i
COc1cc(C2c3cc4c(cc3C(OC3OC5COC(c6cccs6)OC5C(O)C3O)C3COC(=O)C23)OCO4)cc(OC)c1O (stereo not drawn)	i	81.7	i	76.7	i	80.6	80.9	71.9	57.3
CCCCNC(=O)C1CCCN1C(=O)Nc1ccc2c(c1)OCO2 (stereo not drawn)	nt	nt	i	nt	i	nt	nt	nt	nt
Cc1ccc(NC(=O)CCNC(=O)c2ccc(Br)cc2)cc1S(=O)(=O)N1CCCCCC1	i	i	i	i	i	i	nt	nt	nt
Cc1ccc(N2C(=O)CC(N3CCN(C4CCc5ccccc5C4)CC3)C2=O)cc1 (stereo not drawn)	i	72.2	i	i	i	i	i	i	i
Cc1ccc2c(C)c(C(=O)NCc3ccc(S(N)(=O)=O)cc3)oc2c1C	i	58.6	i	i	i	i	i	i	i
CCCCc1ccc(NC(=O)C(=O)NCCN2CCN(Cc3ccc([N+](=O)[O-])cc3)CC2)cc1	i	56.0	i	i	i	i	i	i	i
CC(C)N1CCC(N2CCN(CCCc3ccccc3)CC2CCO)CC1 (stereo not drawn)	i	60.2	i	i	i	i	i	27.4	i
CC(=O)c1cnc(N2CCCCC2)nc1C	i	56.4	i	i	i	i	i	28.8	i
N#C/C(=C/c1ccc(-c2ccc([N+](=O)[O-])cc2)o1)C(=O)Nc1nc(-c2cccs2)cs1	i	72.3	i	i	i	i	83.8	i	32.8
CS(=O)(=O)N(CC(=O)N1CCCCCC1)c1ccc(Cl)cc1	i	i	i	i	i	i	nt	nt	nt
COC(=O)C1=C(C)N(C)C(=NCC2CC2)NC1c1ccccc1C(F)(F)F (stereo not drawn)	nt	nt	i	nt	i	nt	nt	nt	nt
O=C(c1ccc(S(=O)(=O)NCc2ccco2)cc1)N1CCN(Cc2ccccc2)CC1	i	i	i	i	i	i	nt	nt	nt
CS(=O)(=O)N(CC(=O)N1CCOCC1)c1ccc(Cl)cc1	i	56.0	i	i	i	i	i	i	i
COc1ccc(N2CCN(S(=O)(=O)c3ccc(OC)c(C(=O)N4CCCC4)c3)CC2)cc1	i	70.3	i	i	i	i	i	i	i
O=c1[nH]c(=O)n(C2CC(O)C(CO)O2)cc1I (stereo not drawn)	i	i	i	i	i	i	nt	nt	nt
CCN(C(=O)CN1C(=O)COc2ccc(S(=O)(=O)N3CCOCC3)cc21)c1ccc(OC)cc1	i	i	i	i	i	i	i	i	i
COc1cccc(/C=N/NC(=O)C(=O)Nc2ccccc2OC(F)(F)C(F)F)c1O	i	79.8	i	i	i	i	71.5	47.2	65.6
COc1ccccc1/C=N/NC(=O)c1cccc(OC(F)(F)C(F)F)c1	i	i	i	i	i	i	nt	nt	nt
COC(=O)C1CCCCN1C(=O)c1cc(COc2cccc3cccnc23)on1 (stereo not drawn)	i	i	i	i	i	i	nt	nt	nt
CCc1c(C)nc2ncnn2c1Nc1ccc(C)cc1	i	i	i	i	i	i	nt	nt	nt
C/C(=C\C(=O)c1ccc(Br)cc1)NNC(=O)c1ccccc1	i	i	i	i	i	i	i	i	i
COCCn1c(C)cc(C(=O)COC(=O)c2cc3c(s2)CCC3)c1C	i	i	i	i	i	i	nt	nt	nt
CN1CCN(C(CNC(=O)C(=O)Nc2ccc3c(c2)OCO3)c2ccc(F)cc2)CC1 (stereo not drawn)	i	i	i	i	i	i	i	i	i
CCN(CC)S(=O)(=O)c1ccc(Oc2ccccc2OC)cc1	i	i	i	i	i	i	nt	nt	nt
C/C(=C\C(=O)c1ccc(Br)cc1)NNC(=O)c1ccc(O)cc1	i	i	i	i	i	i	nt	nt	nt
Cc1ccc(-c2csc(NC(=O)COc3ccc(N(C)S(=O)(=O)c4ccc(C)cc4)cc3)n2)cc1	i	i	i	i	i	i	nt	nt	nt

Assay outcomes: PubChem BioAssay, several laboratories
